From PubChem BioAssay (EPA / NIEHS) come the findings set out here.

Read-out in experiment [1]: Protein phosphatase 2A (PPP2R4), PTPA (gene 5524)
Description: LTEA_HepaRG_PPP2R4: Life Technologies and Expression Analysis (LTEA) Assay for Protein phosphatase 2A (PPP2R4) using HepaRG (AID 2283522). The conditions noted are these: mRNA level, 48 h; actives raise or lower the signal. In a few lines: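 Expression was quantified by Fluidigm qRT-PCR normalised to three housekeeping genes after 48 h treatment. Human HepaRG cells received an 8-point series from 100 µM downward by half-logs, in duplicate with 0.5% DMSO vehicle and 1 mM phenobarbital as induction control.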

Read-out in experiment [2]: solute carrier (SLC22A1), SLC22A1 (gene 6580)
The experiment is described as follows: LTEA_HepaRG_SLC22A1: Life Technologies and Expression Analysis (LTEA) Assay for solute carrier (SLC22A1) using HepaRG (AID 2283524).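 For AC50: differentiated human HepaRG liver cells in serum-free induction medium.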 The conditions noted are these: mRNA level, 48 h; actives raise or lower the signal. The method in brief: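 qRT-PCR readout (TaqMan, Fluidigm arrays) of SLC22A1 transcript, normalized to three housekeeping genes; bidirectional curve fit relative to 0.5% DMSO vehicle. Differentiated human HepaRG cells, 48 h chemical exposure, top concentration 100 uM, half-log steps, eight points.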

Read-out in experiment [3]: Pyruvate Dehydrogenase Kinase 4 (PDK4), PDK4 (gene 5166)
Description: LTEA_HepaRG_PDK4: Life Technologies and Expression Analysis (LTEA) Assay for Pyruvate Dehydrogenase Kinase 4 (PDK4) using HepaRG (AID 2283525). The note with it: mRNA level, 48 h; actives raise or lower the signal. In a few lines: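 HepaRG (human liver line), 48 h chemical exposure, 8-pt half-log CRC top 100 uM, 0.5% DMSO vehicle, duplicates. Readout: TaqMan qRT-PCR of PDK4 mRNA, housekeeping-normalized; gain/loss fit relative to DMSO baseline.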

Read-out in experiment [4]: NAD(P)H dehydrogenase [quinone] 1 (NQO1), NQO1 (gene 1728)
Description: LTEA_HepaRG_NQO1: Life Technologies and Expression Analysis (LTEA) Assay for NAD(P)H dehydrogenase [quinone] 1 (NQO1) using HepaRG (AID 2283526). The note with it: mRNA level, 48 h; actives raise or lower the signal. The method in brief: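 NQO1 transcript induction or loss measured by TaqMan qRT-PCR, referenced to three housekeeping genes and fitted bidirectionally against 0.5% DMSO. HepaRG cultures exposed 48 h, duplicate, eight-point half-log series, top 100 uM.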

Read-out in experiment [5]: Nuclear factor erythroid 2-related factor 2 (Homo sapiens) (UniProt Q16236)
The experiment is described as follows: LTEA_HepaRG_NFE2L2: Life Technologies and Expression Analysis (LTEA) Assay for Nuclear factor erythroid 2-related factor 2 (NFE2L2) Transcription Factor using HepaRG (AID 2283527).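 For outcome: TaqMan qRT-PCR transcript level normalised to ACTB GAPDH and POLR2A housekeeping genes.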 The conditions noted are these: mRNA level, 48 h; actives raise or lower the signal. The method in brief:
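HepaRG, 48 h dosing, 8-pt half-log series from 100 uM in 0.5% DMSO, duplicates. Read-out: NFE2L2 mRNA by qRT-PCR (ACTB/GAPDH/POLR2A normalization). Bidirectional curve fit vs DMSO baseline.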

Read-out in experiment [6]: succinate dehydrogenase complex iron sulfur subunit B (SDHB), SDHB (gene 6390)
The experiment is described as follows: LTEA_HepaRG_SDHB: Life Technologies and Expression Analysis (LTEA) Assay for succinate dehydrogenase complex iron sulfur subunit B (SDHB) using HepaRG (AID 2283528). The conditions noted are these: mRNA level, 48 h; actives raise or lower the signal. The method in brief: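 HepaRG cells (~100,000/well, plated 48 h) exposed in duplicate for 48 h in serum-free induction medium to 8-point half-log series from 100 uM in 0.5% DMSO; mRNA by qRT-PCR normalised to ACTB, GAPDH, POLR2A; bidirectional fit versus DMSO.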

Read-out in experiment [7]: Signal transducer and activator of transcription 3 (Homo sapiens) (UniProt P40763)
The experiment is described as follows: LTEA_HepaRG_STAT3: Life Technologies and Expression Analysis (LTEA) Assay for Signal transducer and activator of transcription (STAT3) using HepaRG (AID 2283529). The note with it: mRNA level, 48 h; actives raise or lower the signal. The method in brief:
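HepaRG, 48 h exposure, 8-pt half-log series (top 100 uM), 0.5% DMSO vehicle, duplicates. Readout: STAT3 transcript by Fluidigm qRT-PCR, housekeeping-normalized; bidirectional fit vs DMSO baseline.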

Read-out in experiment [8]: solute carrier (SLCO1B1), SLCO1B1 (gene 10599)
The experiment is described as follows: LTEA_HepaRG_SLCO1B1: Life Technologies and Expression Analysis (LTEA) Assay for solute carrier (SLCO1B1) using HepaRG (AID 2283530). The conditions noted are these: mRNA level, 48 h; actives raise or lower the signal. The method in brief: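 HepaRG, serum-free induction medium, 48 h dosing, 8-pt half-log from 100 uM, 0.5% DMSO vehicle, duplicates. Readout: SLCO1B1 mRNA, qRT-PCR, ACTB/GAPDH/POLR2A normalization; up or down fit vs DMSO.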

Read-out in experiment [9]: Transforming Growth Factor (TGFA), TGFA (gene 7039)
The experiment is described as follows: LTEA_HepaRG_TGFA: Life Technologies and Expression Analysis (LTEA) Assay for Transforming Growth Factor (TGFA) using HepaRG (AID 2283532). The conditions noted are these: mRNA level, 48 h; actives raise or lower the signal. The method in brief:
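qRT-PCR read-out of TGFA transcript, normalized to three housekeeping genes, fitted bidirectionally against 0.5% DMSO baseline. Human HepaRG cultures received chemicals for 48 h at eight half-log concentrations, top 100 uM.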

Read-out in experiment [10]: Transforming Growth Factor (TGFB1), TGFB1 (gene 7040)
The experiment is described as follows: LTEA_HepaRG_TGFB1: Life Technologies and Expression Analysis (LTEA) Assay for Transforming Growth Factor (TGFB1) Transporter using HepaRG (AID 2283533). The note with it: mRNA level, 48 h; actives raise or lower the signal. The method in brief: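 HepaRG, 48 h post-plating, switched to serum-free induction medium; chemicals 100 uM top, half-log, 8 pts, 0.5% DMSO, dup; 48 h exposure; RNA → Fluidigm TaqMan qRT-PCR; norm ACTB/GAPDH/POLR2A; bidirectional fit vs DMSO.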

Read-out in experiment [11]: TIMP1, TIMP1 (gene 7076)
The experiment is described as follows: LTEA_HepaRG_TIMP1: Life Technologies and Expression Analysis (LTEA) Assay for TIMP1 using HepaRG (AID 2283534). The conditions noted are these: mRNA level, 48 h; actives raise or lower the signal. In a few lines: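 Readout is TIMP1 mRNA level measured by qRT-PCR and normalized to three housekeeping genes. Human HepaRG cells were treated for 48 h in duplicate at eight concentrations up to 100 uM (0.5% DMSO); gain or loss fitted against DMSO.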

Read-out in experiment [12]: Thyroid Hormone Responsive (THRSP), THRSP (gene 7069)
Description: LTEA_HepaRG_THRSP: Life Technologies and Expression Analysis (LTEA) Assay for Thyroid Hormone Responsive (THRSP) using HepaRG (AID 2283536). The note with it: mRNA level, 48 h; actives raise or lower the signal. The method in brief:
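qRT-PCR read-out (Fluidigm TaqMan), housekeeping-normalized (ACTB/GAPDH/POLR2A). HepaRG, 48 h chemical exposure, 8-pt half-log series from 100 uM in 0.5% DMSO, duplicates. Bidirectional curve fit vs 0.5% DMSO baseline.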

Read-out in experiment [13]: Cellular tumor antigen p53 (Homo sapiens) (UniProt P04637)
The experiment is described as follows: LTEA_HepaRG_TP53: Life Technologies and Expression Analysis (LTEA) Assay for Tumor Protein P53 (TP53) using HepaRG (AID 2283537). The note with it: mRNA level, 48 h; actives raise or lower the signal. The method in brief: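 Differentiated HepaRG cells in serum-free induction medium exposed 48 h in duplicate to 8 half-log concentrations, top 100 uM, 0.5% DMSO. TP53 mRNA by TaqMan qRT-PCR (Fluidigm), normalized to ACTB, GAPDH, POLR2A; fitted bidirectionally versus DMSO.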

Read-out in experiment [14]: UDP glucuronosyltransferase (UGT1A1), UGT1A1 (gene 54658)
The experiment is described as follows: LTEA_HepaRG_UGT1A1: Life Technologies and Expression Analysis (LTEA) Assay for UDP glucuronosyltransferase (UGT1A1) using HepaRG (AID 2283538). The note with it: mRNA level, 48 h; actives raise or lower the signal. In a few lines:
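UGT1A1 transcript level, measured by qRT-PCR with three housekeeping genes for normalization, after 48 h treatment of human HepaRG cells (0.5% DMSO, duplicates, up to 100 uM, half-log steps, 8 points). Curves fit both directions against DMSO baseline.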

Experiment [15] is described as follows: LTEA_HepaRG_LDH_cytotoxicity: Cytotoxicity Assessment in the Life Technologies and Expression Analysis (LTEA) Assay (AID 2283563; active = hit-call score of the fitted dose curve at least 0.9, where 1 is the maximum;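 for AC50: LDH activity released into spent culture medium as a marker of cell death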). In a few lines: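 Cells were thawed and plated for 48 h. Medium was then replaced with serum-free induction medium. Chemicals (8 half-log points, maximum 100 uM, 0.5% DMSO) were added in duplicate for 48 h, after which spent medium was assayed for LDH.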

Read-out in experiment [16]: Phosphatase and tensin (PTEN), PTEN (gene 5728)
Description: LTEA_HepaRG_PTEN: Life Technologies and Expression Analysis (LTEA) Assay for Phosphatase and tensin (PTEN) using HepaRG (AID 2283523). The note with it: mRNA level, 48 h; actives raise or lower the signal. In a few lines: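 HepaRG, 48 h exposure, 8-pt half-log series from 100 uM top, 0.5% DMSO vehicle, duplicates. Readout: Fluidigm qRT-PCR of PTEN transcript; housekeeping normalization (ACTB, GAPDH, POLR2A). Gain or loss fitted relative to DMSO baseline.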

Read-out in experiment [17]: X-box binding protein 1 (XBP1), XBP1 (gene 7494)
Description: LTEA_HepaRG_XBP1: Life Technologies and Expression Analysis (LTEA) Assay for X-box binding protein 1 (XBP1) using HepaRG (AID 2283540). The conditions noted are these: mRNA level, 48 h; actives raise or lower the signal. In a few lines:
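Transcript levels of XBP1, measured by qRT-PCR and normalised to three housekeeping genes, were fitted bidirectionally relative to 0.5% DMSO controls. Human HepaRG cells received eight-point half-log dilutions from 100 uM for 48 h.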

Read-out in experiment [18]: UDP glucuronosyltransferase (UGT1A6), UGT1A6 (gene 54578)
Description: LTEA_HepaRG_UGT1A6: Life Technologies and Expression Analysis (LTEA) Assay for UDP glucuronosyltransferase (UGT1A6) using HepaRG (AID 2283539). The note with it: mRNA level, 48 h; actives raise or lower the signal. The method in brief: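 HepaRG, 48 h post-plating switch to serum-free induction medium; chemical 48 h, 100 uM top, half-log x8, duplicate, 0.5% DMSO. Phenobarbital 1mM induction control. UGT1A6 mRNA by TaqMan qRT-PCR; gain/loss fit vs DMSO.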

Several values for one entry are separate records, joined by “and”; a condition that tells them apart may be missing. Equal entries are not always repeated. More than one record can exist for a structure, and the calls need not agree. Activity calls are given as the source filed them. Rule for the calls, unless noted: active = hit-call score of the fitted dose curve at least 0.9, where 1 is the maximum; inactive = score below 0.9.

Sequence of Nuclear factor erythroid 2-related factor 2 (Homo sapiens) (Q16236 whole entry, looked up): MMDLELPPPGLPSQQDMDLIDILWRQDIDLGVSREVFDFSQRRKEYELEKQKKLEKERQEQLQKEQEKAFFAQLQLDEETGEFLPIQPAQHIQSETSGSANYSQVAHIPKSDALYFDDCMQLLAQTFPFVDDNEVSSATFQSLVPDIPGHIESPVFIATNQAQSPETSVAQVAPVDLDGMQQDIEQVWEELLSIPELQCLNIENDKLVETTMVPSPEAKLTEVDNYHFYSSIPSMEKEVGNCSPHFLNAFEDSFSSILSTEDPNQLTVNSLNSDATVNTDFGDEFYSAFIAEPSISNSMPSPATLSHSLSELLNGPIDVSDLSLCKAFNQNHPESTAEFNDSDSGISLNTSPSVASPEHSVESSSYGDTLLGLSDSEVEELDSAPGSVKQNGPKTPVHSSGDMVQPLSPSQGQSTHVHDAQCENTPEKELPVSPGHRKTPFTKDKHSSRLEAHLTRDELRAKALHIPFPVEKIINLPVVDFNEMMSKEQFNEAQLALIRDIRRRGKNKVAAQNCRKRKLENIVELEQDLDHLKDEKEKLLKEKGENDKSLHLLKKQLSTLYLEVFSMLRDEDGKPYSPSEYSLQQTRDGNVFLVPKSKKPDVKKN
Sequence of Cellular tumor antigen p53 (Homo sapiens) (P04637 whole entry, looked up): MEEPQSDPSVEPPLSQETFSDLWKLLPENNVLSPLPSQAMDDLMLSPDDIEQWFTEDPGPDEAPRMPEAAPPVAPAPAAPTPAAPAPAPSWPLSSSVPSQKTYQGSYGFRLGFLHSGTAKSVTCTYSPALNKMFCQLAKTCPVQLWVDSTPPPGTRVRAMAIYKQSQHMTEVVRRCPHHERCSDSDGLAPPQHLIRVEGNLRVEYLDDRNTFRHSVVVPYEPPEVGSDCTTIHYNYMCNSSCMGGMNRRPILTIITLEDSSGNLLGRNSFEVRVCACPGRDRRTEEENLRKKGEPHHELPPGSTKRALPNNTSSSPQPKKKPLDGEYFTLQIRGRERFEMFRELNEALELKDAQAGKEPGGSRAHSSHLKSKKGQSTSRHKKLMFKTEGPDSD
Sequence of Signal transducer and activator of transcription 3 (Homo sapiens) (P40763 whole entry, looked up): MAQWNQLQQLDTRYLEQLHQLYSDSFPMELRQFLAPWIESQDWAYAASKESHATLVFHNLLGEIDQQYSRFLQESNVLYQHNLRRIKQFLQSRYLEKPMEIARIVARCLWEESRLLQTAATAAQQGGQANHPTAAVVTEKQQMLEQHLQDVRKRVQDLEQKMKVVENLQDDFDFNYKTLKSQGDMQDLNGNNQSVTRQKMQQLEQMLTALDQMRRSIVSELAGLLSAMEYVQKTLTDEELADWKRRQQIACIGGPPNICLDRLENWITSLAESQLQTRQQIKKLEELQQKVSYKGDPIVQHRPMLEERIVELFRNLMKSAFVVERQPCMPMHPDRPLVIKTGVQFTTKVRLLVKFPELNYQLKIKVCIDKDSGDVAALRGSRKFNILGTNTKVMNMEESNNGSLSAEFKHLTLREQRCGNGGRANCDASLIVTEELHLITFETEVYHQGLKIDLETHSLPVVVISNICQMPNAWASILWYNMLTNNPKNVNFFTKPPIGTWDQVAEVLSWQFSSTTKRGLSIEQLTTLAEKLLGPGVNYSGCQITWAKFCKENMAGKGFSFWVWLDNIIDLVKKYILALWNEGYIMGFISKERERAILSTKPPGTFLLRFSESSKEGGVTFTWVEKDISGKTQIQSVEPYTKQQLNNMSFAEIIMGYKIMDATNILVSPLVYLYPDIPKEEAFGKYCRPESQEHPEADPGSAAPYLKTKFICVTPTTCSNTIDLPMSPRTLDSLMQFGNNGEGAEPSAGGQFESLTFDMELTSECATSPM

Regarding `CC(C)(C)C(O)C(Oc1ccc(Cl)cc1)n1cncn1` (stereo not given), the call in experiment [1], in experiment [2], in [3], in experiment [4], in experiment [5] and in experiment [6] was inactive. Also, the outcome in experiment [7], in experiment [8], in experiment [9], in experiment [10], in experiment [11] and in [13] was inactive. The compound was classed as inactive in [15]. Moreover, the AC50 in [5] is 9.92 µM (active); in experiment [12] it was 35.3 µM (active) and 36 µM (active) and 27.9 µM (active); in [13] it was 0.354 µM (active); in experiment [14], 3.12 µM (active) and 2.49 µM (active) and 3.05 µM (active).
Regarding `COP(=S)(OC)Oc1ccc([N+](=O)[O-])cc1`, the result in experiment [1], in experiment [16], in experiment [2], in [3], in [4] and in experiment [5] was inactive. Also, the outcome in [6], in experiment [7], in [8], in experiment [9], in [10] and in experiment [11] was inactive. For the same compound, the result in experiment [12], in [13], in [14], in experiment [17] and in experiment [15] was inactive.
For `CCC(C)(NC(=O)c1cc(Cl)c(C)c(Cl)c1)C(=O)CCl` (stereo not given), the compound was called inactive in [1], in experiment [3], in [5], in [6], in experiment [7] and in [9]. Further, the result in experiment [11] and in experiment [13] was inactive. For the same compound, the AC50 in [2] is 82.9 µM (active); in [4], 79.8 µM (active); in [8] it was 75.8 µM (active); in [10], 75.6 µM (active); in experiment [12], 95.3 µM (active); in experiment [14], 12.4 µM (active). Further, the half-maximal activity concentration (AC50) in experiment [18] was 80.3 µM (active); in experiment [15], 77.6 µM (active).

Broadly, the AC50 is the concentration at which the activity in the assay is half-maximal.
